This passage reports growth results from PubChem BioAssay (NCI).

About 83,000 compounds went through this panel and 20% of them were active in at least one assay; those are over-represented in the sample as a whole.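 Values shown are percent growth following 48 h exposure of cells in 96-well plates to a single concentration of compound; below 10 was considered active.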 Calls of active or inactive are those of the source.

The subject of the assay is SW-620 colon. As to the kind of experiment: NCI-60 one-dose screen, 48 h (100 = growth as untreated, 0 = no growth, -100 = all killed). The settings on record: 10 µM unless noted.
Take `CCOC(=O)c1cnc2c(-c3ccc(Cl)c(Cl)c3)cnn2c1`: the growth was 42.3% (inactive).
For the compound `CCCc1[nH]c(-c2cc(N)ccc2Cl)c2c1C(=O)CCCC2`, the growth was 105% (inactive).
Take `O=C(Nc1ccc(N=Cc2c(O)[nH]c3ccccc23)cc1)Nc1ccc(S(=O)(=O)Nc2ncccn2)cc1`: the growth is 103% (inactive).
For `Cc1ccc(NC(=O)Nc2nc3ccc([N+](=O)[O-])cc3s2)cc1`, the growth was 8.56% (active).
In the case of `COc1ccc(C2C(C#N)=C(/N=C/c3ccc(Cl)cc3)Oc3c2sc2c(C)cccc32)cc1` (stereo not drawn), the growth was 31.2% (inactive).
For `Cc1ccc2c(n1)C(=O)C(Cl)=C(Nc1ccc(C(F)(F)F)cc1)C2=O`, the growth is -10.5% (active).
In the case of `Brc1cc(-c2cc(-c3ccc4c(c3)OCCO4)[nH]n2)cs1`, the growth is 36.7% (inactive).
To `CN(C)c1cccc2c(S(=O)(=O)Nc3cccc(-c4csc(NC(=O)CCCCCN5CCN(CCO)CC5)n4)c3)cccc12` belongs 98.4% (inactive); to `CC1=C(C)C(=O)C(Nc2cccc(C(=O)OC(C)(C)C)c2)=CC1=O`, 94.8% (inactive).
As to `C=C(C)[C@@H]1CC[C@]2(C(=O)O)CC[C@]3(C)[C@H](CC[C@@H]4[C@@]5(C)C/C(=C/c6ccccn6)C(=O)C(C)(C)[C@@H]5CC[C@]43C)[C@@H]12`, the growth was 27.9% (inactive).
To `Nc1ccc(Nc2ncnc3sc4c(c23)CCN(Cc2ccccc2)C4)cc1` belongs 99.7% (inactive); to `Cc1ccsc1[C@H]1c2[nH]c3ccccc3c2C[C@H]2C(=O)N(CCCCCCC(=O)NO)CC(=O)N12`, 82.5% (inactive).
As for `C=C(C)[C@@H]1CC[C@]2(COCCCNCCCN)CC[C@]3(C)[C@H](CC[C@@H]4[C@@]5(C)CC[C@H](O)C(C)(C)[C@@H]5CC[C@]43C)[C@@H]12`, the growth was -68.1% (active).
